Molecules are shown by their SMILES. Inconclusive results are not listed. Unmarked numbers belong to inactive results. Calls follow the shape of the dose curve; as a rule, active = well fitted inhibition curve with a large enough effect; inconclusive = small, poorly fitted or top-dose-only effect; inactive = flat fitted curve, though single readings scatter.

The values below come from PubChem BioAssay (NCATS).
% is scaled to controls: 0 for no effect and ±100 for the full control effect.

This assay relates to KB-3-1. In words: Cytotoxic Profiling of Annotated Libraries Using Quantitative High-Throughput Screening (AID 1296008). Also: nearly all actives have a fitted effect of over 60% in size. Particulars: Five cell lines viability, CellTiter-Glo ATP luminescence, 48-72 h; max response: stronger effect = lower value. The method, boiled down:
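Cells exposed to compounds for 48 or 72 hr at 37 degrees Celsius. Viability read as ATP-coupled luminescence with CellTiter-Glo after 10 min at room temperature.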
Background: Cellular ATP, detected with luciferase, serves as a proxy for viable cell number.
For `CCCCCc1ccc(C)cc1O`, the max response was -0.225%.

As to `CC(=O)Nc1ccc(OC(C)=O)cc1`, the max response was 6.1%.

On to `CC(=O)Nc1c(I)c(C(=O)O)c(I)c(N(C)C(C)=O)c1I`, for which the max response is 3.77%.

Take `CS(=O)(=O)OCC(O)C(O)COS(C)(=O)=O` (stereo unspecified): the max response is -18.1%.

For `CCOC(=O)[C@@H](N)CS`, the max response was -7.89%.

On to `c1ccc2cc(C3=NCCN3)ccc2c1`, for which the max response is -9.97%.

Turning to `CCCCCCCCCCCCOCCCN`, the max response was -4.56%.

As for `O=C1c2ccccc2CN2C(=O)c3ccccc3CN12`, the max response was 1.75%.

In the case of `CC1(C)S[C@@H]2[C@H](N3C(=O)C(c4ccccc4)NC3(C)C)C(=O)N2[C@H]1C(=O)O` (stereo partly specified), the max response was 3.76%.

With `Oc1ccc(Cl)c2c1CCC2`, the max response is -14.4%.

As to `CO/N=C(\C(=O)N[C@@H]1C(=O)N2C(C(=O)O)=C(CSc3nnnn3C)CS[C@H]12)c1csc(N)n1`, the max response was -10.7%.

For `c1ccc(-n2cnnn2)cc1`, the max response is 0.0496%.

In the case of `CC(C)[C@@H](N)C(=O)O`, the max response is -13.9%.

With `CCC(Oc1ccccc1)C(=O)N[C@@H]1C(=O)N2[C@@H]1SC(C)(C)[C@@H]2C(=O)O` (stereo partly specified), the max response was 9.51%.

On to `CC[C@@H]1/C=C(\C)C[C@H](C)C[C@H](OC)[C@H]2O[C@@](O)(C(=O)C(=O)N3CCCC[C@H]3C(=O)O[C@H](/C(C)=C/[C@@H]3CC[C@@H](Cl)[C@H](OC)C3)[C@H](C)[C@@H](O)CC1=O)[C@H](C)C[C@@H]2OC`, for which the max response is -9.83%.

With `CCC(Cc1c(I)cc(I)c(O)c1I)C(=O)O` (stereo unspecified), the max response was -4.91%.
